Eleven compounds from ChEMBL document CHEMBL5724796, “Tm Shift (DSF) assay results for EUbOPEN Chemogenomics Library” (2024) can be followed below.

SMILES strings stand for the structures. Residues, ends and D or L forms follow the SMILES beside them. *: point of attachment. CH2Cl = ClC*

Settings in all cases: Compound concentration 20.0 uM
Assay [1] concerns the target Tyrosine-protein kinase ABL1 (Homo sapiens) (UniProt P00519).
Assay [2] concerns the target Bromodomain-containing protein 4 (Homo sapiens) (UniProt O60885).
Assay [3] deals with Cyclin-dependent kinase 2 (Homo sapiens) (UniProt P24941).
Assay [4] concerns the target Casein kinase I isoform delta (Homo sapiens) (UniProt P48730).
For assay [5], the target named is Glycogen synthase kinase-3 beta (Homo sapiens) (UniProt P49841).
Assay [6] concerns the target Mitogen-activated protein kinase 1 (Homo sapiens) (UniProt P28482).
Assay [7] addresses T1, Aurora kinase A (Homo sapiens) (UniProt O14965).
T1 sequence (whole entry): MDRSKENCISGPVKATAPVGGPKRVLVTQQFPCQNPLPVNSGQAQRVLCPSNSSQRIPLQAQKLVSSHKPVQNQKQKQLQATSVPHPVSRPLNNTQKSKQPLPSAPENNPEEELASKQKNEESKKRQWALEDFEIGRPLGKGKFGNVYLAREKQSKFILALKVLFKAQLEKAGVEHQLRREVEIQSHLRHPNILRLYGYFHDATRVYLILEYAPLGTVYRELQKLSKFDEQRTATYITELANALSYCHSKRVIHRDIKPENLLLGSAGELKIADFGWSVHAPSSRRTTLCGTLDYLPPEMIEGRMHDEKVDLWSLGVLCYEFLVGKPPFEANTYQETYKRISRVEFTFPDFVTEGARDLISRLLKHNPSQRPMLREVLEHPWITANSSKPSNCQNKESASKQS

Assay [8] addresses T2, Transcription intermediary factor 1-alpha (Homo sapiens) (UniProt O15164).
T2 sequence (whole entry): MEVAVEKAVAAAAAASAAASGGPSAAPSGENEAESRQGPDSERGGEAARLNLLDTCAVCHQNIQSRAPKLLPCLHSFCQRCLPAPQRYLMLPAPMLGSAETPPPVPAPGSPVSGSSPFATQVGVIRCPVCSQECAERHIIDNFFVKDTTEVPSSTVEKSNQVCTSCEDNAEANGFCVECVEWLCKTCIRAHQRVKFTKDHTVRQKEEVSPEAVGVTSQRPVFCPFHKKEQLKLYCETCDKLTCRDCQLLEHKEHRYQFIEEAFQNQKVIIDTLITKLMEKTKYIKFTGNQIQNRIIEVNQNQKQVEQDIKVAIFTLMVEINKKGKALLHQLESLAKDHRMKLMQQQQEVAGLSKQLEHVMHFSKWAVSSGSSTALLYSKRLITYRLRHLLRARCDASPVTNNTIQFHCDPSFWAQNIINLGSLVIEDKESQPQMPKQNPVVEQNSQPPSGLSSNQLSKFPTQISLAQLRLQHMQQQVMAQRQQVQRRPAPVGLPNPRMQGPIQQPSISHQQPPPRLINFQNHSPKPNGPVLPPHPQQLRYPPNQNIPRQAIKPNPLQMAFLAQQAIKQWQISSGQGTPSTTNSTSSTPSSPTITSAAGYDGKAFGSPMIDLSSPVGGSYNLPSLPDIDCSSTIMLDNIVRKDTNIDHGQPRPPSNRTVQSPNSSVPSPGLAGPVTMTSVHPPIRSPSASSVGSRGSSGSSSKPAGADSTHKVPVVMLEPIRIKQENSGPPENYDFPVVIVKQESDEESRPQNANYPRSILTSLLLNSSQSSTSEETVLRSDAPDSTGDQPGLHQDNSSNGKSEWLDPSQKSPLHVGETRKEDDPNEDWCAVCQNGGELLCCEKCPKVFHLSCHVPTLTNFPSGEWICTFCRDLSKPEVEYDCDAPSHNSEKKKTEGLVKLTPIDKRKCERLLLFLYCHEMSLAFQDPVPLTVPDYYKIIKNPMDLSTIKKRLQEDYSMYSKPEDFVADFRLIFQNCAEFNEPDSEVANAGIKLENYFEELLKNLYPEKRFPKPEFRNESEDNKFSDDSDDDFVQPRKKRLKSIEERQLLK

Sequence of Tyrosine-protein kinase ABL1 (Homo sapiens) (P00519 whole entry): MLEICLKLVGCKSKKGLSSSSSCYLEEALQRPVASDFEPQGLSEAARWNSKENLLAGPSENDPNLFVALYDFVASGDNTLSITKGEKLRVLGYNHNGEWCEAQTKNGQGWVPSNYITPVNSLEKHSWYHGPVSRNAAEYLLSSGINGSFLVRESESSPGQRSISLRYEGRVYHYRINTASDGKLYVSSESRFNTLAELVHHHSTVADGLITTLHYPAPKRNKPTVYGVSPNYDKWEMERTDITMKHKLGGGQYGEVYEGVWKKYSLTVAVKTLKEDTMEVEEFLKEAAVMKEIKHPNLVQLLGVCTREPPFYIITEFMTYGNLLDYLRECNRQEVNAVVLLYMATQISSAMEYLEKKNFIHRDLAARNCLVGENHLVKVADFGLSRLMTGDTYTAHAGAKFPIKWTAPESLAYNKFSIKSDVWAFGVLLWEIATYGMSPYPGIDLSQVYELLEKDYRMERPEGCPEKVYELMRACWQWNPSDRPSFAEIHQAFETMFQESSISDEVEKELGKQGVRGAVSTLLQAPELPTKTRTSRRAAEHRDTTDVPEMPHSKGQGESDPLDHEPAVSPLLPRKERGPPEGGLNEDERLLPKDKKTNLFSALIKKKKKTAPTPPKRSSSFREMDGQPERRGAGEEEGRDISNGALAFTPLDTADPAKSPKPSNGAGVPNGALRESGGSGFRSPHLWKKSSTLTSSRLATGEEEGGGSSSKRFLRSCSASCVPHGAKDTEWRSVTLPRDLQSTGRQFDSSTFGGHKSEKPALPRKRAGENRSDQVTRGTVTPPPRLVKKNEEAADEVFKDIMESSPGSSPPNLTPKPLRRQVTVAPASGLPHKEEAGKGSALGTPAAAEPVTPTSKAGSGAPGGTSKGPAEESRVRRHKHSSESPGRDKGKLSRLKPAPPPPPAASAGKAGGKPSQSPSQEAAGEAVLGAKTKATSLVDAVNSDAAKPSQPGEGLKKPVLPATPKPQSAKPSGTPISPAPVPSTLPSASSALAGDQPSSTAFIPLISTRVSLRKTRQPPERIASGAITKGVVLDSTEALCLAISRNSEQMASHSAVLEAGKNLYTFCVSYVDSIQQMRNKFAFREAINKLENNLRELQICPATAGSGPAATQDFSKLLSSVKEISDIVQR
Sequence of Casein kinase I isoform delta (Homo sapiens) (P48730 whole entry, looked up, canonical isoform): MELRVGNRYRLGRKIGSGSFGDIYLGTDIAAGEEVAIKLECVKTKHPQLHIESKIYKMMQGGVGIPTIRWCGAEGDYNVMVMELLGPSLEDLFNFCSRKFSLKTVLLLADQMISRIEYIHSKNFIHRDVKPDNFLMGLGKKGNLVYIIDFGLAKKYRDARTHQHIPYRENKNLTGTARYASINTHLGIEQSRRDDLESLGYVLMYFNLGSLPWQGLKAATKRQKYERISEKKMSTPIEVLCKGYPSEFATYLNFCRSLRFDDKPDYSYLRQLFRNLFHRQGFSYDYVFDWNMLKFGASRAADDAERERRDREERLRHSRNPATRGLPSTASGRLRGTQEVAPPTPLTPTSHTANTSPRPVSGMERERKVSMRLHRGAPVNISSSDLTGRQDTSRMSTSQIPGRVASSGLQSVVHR
Sequence of Glycogen synthase kinase-3 beta (Homo sapiens) (P49841 whole entry, looked up): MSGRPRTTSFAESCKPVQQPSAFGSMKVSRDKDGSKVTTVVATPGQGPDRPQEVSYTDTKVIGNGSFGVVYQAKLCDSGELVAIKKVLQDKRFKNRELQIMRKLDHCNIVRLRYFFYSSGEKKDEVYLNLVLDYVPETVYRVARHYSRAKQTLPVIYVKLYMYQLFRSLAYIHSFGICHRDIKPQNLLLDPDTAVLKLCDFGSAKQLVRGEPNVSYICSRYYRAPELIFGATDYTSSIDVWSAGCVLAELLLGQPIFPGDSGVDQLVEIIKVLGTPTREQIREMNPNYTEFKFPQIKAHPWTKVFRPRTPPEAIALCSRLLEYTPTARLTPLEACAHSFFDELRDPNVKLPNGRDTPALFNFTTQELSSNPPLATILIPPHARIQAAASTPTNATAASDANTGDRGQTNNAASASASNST
Sequence of Mitogen-activated protein kinase 1 (Homo sapiens) (P28482 whole entry): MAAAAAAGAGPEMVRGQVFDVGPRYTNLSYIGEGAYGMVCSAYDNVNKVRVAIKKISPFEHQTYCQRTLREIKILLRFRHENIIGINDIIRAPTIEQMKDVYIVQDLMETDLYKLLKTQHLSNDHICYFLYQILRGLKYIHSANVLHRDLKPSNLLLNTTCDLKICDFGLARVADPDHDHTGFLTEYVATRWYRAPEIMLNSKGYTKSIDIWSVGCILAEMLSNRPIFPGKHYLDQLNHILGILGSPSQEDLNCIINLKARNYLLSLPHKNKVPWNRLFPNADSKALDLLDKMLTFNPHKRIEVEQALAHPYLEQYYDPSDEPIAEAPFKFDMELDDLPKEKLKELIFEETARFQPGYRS

For `Cc1cc(C)c(-c2[nH]nc(C)c2C)cc1C(=O)N1CC(c2ccc(C#N)cc2)C1`, the ΔTm was 1.06 °C in assay [1]; -3.66 °C in assay [2]; -0.16 °C in assay [3]; -0.21 °C in assay [4]; -0.42 °C in assay [5]; 0.26 °C in assay [6]. Further, the ΔTm is -2.18 °C in assay [7] and -0.05 °C in assay [8].
With `Cc1cccc(Nc2ccncc2S(=O)(=O)NC(=O)NC(C)C)c1`, the ΔTm in assay [1] is 0.72 °C; in assay [2], -2.84 °C; in assay [3], -0.02 °C; in assay [4], -0.02 °C; in assay [5] it was -0.74 °C; in assay [6], 0.43 °C. The ΔTm in assay [7] was -2.33 °C; in assay [8], 0.72 °C.
On to `OC[C@H]1O[C@@H](c2ccc(F)c(Cc3cc4ccccc4s3)c2)[C@H](O)[C@@H](O)[C@@H]1O`, for which the ΔTm is 0.51 °C in assay [1]; -3.4 °C in assay [2]; 0.04 °C in assay [3]; -0.29 °C in assay [4]; -0.62 °C in assay [5]; 0.05 °C in assay [6]. The shift in melting temperature (ΔTm) in assay [7] was -1.82 °C; in assay [8] it was -0.42 °C.
Consider `COC(=O)[C@@H]1CC2=CC(=O)CC[C@]2(C)[C@@]23O[C@@H]2C[C@@]2(C)[C@@H](CC[C@@]24CCC(=O)O4)[C@H]13`, for which the ΔTm is 0.55 °C in assay [1]; -1.74 °C in assay [2]; -0.21 °C in assay [3]; 0.47 °C in assay [4]; -0.8 °C in assay [5]; 0.21 °C in assay [6]. The shift in melting temperature (ΔTm) in assay [7] was -0.81 °C; in assay [8], -0.62 °C.
For `Cc1cnc(-c2ccccc2C(C)C)nc1NCc1ccc(-n2ccnn2)cc1`, the ΔTm is 0.32 °C in assay [1]; -1.87 °C in assay [2]; -0.07 °C in assay [3]; -7.36 °C in assay [4]; 0.1 °C in assay [5]; 0.55 °C in assay [6]. Moreover, the ΔTm in assay [7] is -2.6 °C; in assay [8], -0.58 °C.
On to `CSCC[C@H](NC(=O)[C@H](CC(=O)O)NC(C)=O)C(=O)N[C@@H](CCC(N)=O)C(=O)N[C@H](C=O)CC(=O)O` (Ac-DMQD-aldehyde), for which the thermal shift (ΔTm) is 0.11 °C in assay [1]; -1.14 °C in assay [2]; -0.29 °C in assay [3]; 0.02 °C in assay [4]; -0.48 °C in assay [5]; -0.4 °C in assay [6]. The values for the ΔTm in assay [7] and in assay [8] were -1.16 °C and -0.9 °C, respectively.
Take `CC(=O)N[C@@H](CC(C)C)C(=O)N[C@@H](CCC(=O)O)C(=O)N[C@@H](Cc1cnc[nH]1)C(=O)N[C@@H](CC(=O)O)C(=O)CCl` (Ac-LEHD-CH2Cl): the ΔTm in assay [1] is 0.46 °C; in assay [2] it was -2.67 °C; in assay [3] it was -0.58 °C; in assay [4] it was 0.2 °C; in assay [5] it was 0.91 °C; in assay [6] it was 0.29 °C. The thermal shift (ΔTm) was -1.15 °C in assay [7] and -1.2 °C in assay [8].
`Cc1nc(N)c2nnn(C[C@H]3CN(Cc4nccs4)CCO3)c2n1`: the shift in melting temperature (ΔTm) in assay [1] is 0.44 °C; in assay [2], -3.68 °C; in assay [3], -0.07 °C; in assay [4] it was -0.32 °C; in assay [5], -0.34 °C; in assay [6], 0.04 °C. The ΔTm in assay [7] is -1.7 °C; in assay [8], 1.36 °C.
Take `CC1(C)c2cccc(C(=O)NO)c2CN1c1cnc(C(F)(F)F)cn1`: the ΔTm was 0.41 °C in assay [1]; -2.93 °C in assay [2]; -2.1 °C in assay [3]; 0.64 °C in assay [4]; 0 °C in assay [5]; 0 °C in assay [6]. Moreover, the ΔTm is -2.98 °C in assay [7] and -1.07 °C in assay [8].
In the case of `CC(C)N(CCCNC(=O)Nc1ccc(C(C)(C)C)cc1)C[C@H]1O[C@@H](n2ccc3c(N)ncnc32)[C@H](O)[C@@H]1O`, the ΔTm in assay [1] was 0.45 °C; in assay [2], -1.62 °C; in assay [3], 0.52 °C; in assay [4], 0.47 °C; in assay [5], -0.31 °C; in assay [6], 0.01 °C. The results for the ΔTm in assay [7] and in assay [8] were 0.01 °C and -1.18 °C, respectively.
`O=C(C=Cc1ccc(O)cc1)c1ccc(O)cc1O`: the ΔTm in assay [1] was determined as 6.6 °C; in assay [2], 1.51 °C; in assay [3], 1.64 °C; in assay [4], 1.31 °C; in assay [5], 2.87 °C; in assay [6], 1.33 °C. Also, the ΔTm in assay [7] was 1.81 °C; in assay [8] it was -0.03 °C.
